Tests used:
[1] = molecular target: Rho-associated protein kinase 1 (Homo sapiens) (UniProt Q13464); settings: at 1 µM;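 note: reported values are mean percent inhibition of ROCK1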
[2] = molecular target: Rho-associated protein kinase 2 (Homo sapiens) (UniProt O75116); settings: at 0.1 µM
[3] = molecular target: Rho-associated protein kinase 2 (Homo sapiens) (UniProt O75116); settings: at 1 µM
[4] = molecular target: Ribosomal protein S6 kinase alpha-1 (Homo sapiens) (UniProt Q15418); settings: at 0.1 µM
[5] = molecular target: Ribosomal protein S6 kinase alpha-1 (Homo sapiens) (UniProt Q15418); settings: at 1 µM
[6] = molecular target: Ribosomal protein S6 kinase alpha-3 (Homo sapiens) (UniProt P51812); settings: at 0.1 µM
[7] = molecular target: Ribosomal protein S6 kinase alpha-3 (Homo sapiens) (UniProt P51812); settings: at 1 µM
[8] = molecular target: Ribosomal protein S6 kinase alpha-2 (Homo sapiens) (UniProt Q15349); settings: at 0.1 µM
[9] = molecular target: Ribosomal protein S6 kinase alpha-2 (Homo sapiens) (UniProt Q15349); settings: at 1 µM
[10] = molecular target: Ribosomal protein S6 kinase alpha-6 (Homo sapiens) (UniProt Q9UK32); settings: at 0.1 µM
[11] = molecular target: Ribosomal protein S6 kinase alpha-6 (Homo sapiens) (UniProt Q9UK32); settings: at 1 µM
[12] = molecular target: T1, Serine/threonine-protein kinase Sgk1 (Homo sapiens) (UniProt O00141); settings: at 0.1 µM
T1 sequence (whole entry): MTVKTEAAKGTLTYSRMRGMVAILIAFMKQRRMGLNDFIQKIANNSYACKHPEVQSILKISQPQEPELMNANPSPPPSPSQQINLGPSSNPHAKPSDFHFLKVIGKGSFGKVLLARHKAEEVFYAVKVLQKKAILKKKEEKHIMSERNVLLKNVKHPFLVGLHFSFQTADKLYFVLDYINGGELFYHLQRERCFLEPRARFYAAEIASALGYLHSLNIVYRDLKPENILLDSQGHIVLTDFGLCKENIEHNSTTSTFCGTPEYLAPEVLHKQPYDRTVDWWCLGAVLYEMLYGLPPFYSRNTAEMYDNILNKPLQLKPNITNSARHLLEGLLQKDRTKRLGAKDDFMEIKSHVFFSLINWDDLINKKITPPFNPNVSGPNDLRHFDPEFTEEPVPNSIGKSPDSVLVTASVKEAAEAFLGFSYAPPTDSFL

[13] = molecular target: T1, Serine/threonine-protein kinase Sgk1 (Homo sapiens); settings: at 1 µM
[14] = molecular target: T2, Serine/threonine-protein kinase Sgk2 (Homo sapiens) (UniProt Q9HBY8); settings: at 0.1 µM
T2 sequence (whole entry): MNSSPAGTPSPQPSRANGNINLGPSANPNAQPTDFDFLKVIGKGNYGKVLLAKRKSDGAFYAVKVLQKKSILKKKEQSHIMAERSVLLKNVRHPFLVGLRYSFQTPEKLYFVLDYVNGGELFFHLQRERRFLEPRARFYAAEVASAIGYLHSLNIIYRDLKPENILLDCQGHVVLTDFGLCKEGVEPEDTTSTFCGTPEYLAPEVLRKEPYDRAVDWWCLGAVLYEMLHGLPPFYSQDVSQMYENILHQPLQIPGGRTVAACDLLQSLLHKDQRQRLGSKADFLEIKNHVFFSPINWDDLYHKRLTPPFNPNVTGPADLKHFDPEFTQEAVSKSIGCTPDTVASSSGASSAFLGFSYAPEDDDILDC

[15] = molecular target: T3, Serine/threonine-protein kinase Sgk3 (Homo sapiens) (UniProt Q96BR1); settings: at 0.1 µM
T3 sequence (whole entry): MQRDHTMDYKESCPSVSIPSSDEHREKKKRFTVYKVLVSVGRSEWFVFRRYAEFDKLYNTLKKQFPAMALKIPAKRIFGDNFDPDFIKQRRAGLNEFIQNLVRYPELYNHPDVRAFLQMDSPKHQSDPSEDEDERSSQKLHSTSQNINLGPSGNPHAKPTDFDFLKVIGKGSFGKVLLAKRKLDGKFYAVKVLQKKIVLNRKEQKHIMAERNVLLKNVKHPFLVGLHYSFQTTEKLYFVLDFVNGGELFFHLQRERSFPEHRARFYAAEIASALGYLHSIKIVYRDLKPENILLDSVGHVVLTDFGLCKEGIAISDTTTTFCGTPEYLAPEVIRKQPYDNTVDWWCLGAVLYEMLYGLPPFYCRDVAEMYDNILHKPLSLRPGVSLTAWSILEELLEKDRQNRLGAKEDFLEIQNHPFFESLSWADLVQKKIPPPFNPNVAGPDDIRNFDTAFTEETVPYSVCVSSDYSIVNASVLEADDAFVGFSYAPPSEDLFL

[16] = molecular target: T3, Serine/threonine-protein kinase Sgk3 (Homo sapiens); settings: at 1 µM
[17] = molecular target: 5'-AMP-activated protein kinase catalytic subunit alpha-1 (Homo sapiens) (UniProt Q13131); settings: at 0.1 µM
[18] = molecular target: 5'-AMP-activated protein kinase catalytic subunit alpha-1 (Homo sapiens) (UniProt Q13131); settings: at 1 µM
[19] = molecular target: 5'-AMP-activated protein kinase catalytic subunit alpha-2 (Homo sapiens) (UniProt P54646); settings: at 0.1 µM;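 note: mean inhibition measured on the AMPK complex of alpha2, beta1 and gamma1 subunits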
[20] = molecular target: T2, Serine/threonine-protein kinase Sgk2 (Homo sapiens); settings: at 1 µM

Chain of Ribosomal protein S6 kinase alpha-3 (Homo sapiens) (P51812 whole entry): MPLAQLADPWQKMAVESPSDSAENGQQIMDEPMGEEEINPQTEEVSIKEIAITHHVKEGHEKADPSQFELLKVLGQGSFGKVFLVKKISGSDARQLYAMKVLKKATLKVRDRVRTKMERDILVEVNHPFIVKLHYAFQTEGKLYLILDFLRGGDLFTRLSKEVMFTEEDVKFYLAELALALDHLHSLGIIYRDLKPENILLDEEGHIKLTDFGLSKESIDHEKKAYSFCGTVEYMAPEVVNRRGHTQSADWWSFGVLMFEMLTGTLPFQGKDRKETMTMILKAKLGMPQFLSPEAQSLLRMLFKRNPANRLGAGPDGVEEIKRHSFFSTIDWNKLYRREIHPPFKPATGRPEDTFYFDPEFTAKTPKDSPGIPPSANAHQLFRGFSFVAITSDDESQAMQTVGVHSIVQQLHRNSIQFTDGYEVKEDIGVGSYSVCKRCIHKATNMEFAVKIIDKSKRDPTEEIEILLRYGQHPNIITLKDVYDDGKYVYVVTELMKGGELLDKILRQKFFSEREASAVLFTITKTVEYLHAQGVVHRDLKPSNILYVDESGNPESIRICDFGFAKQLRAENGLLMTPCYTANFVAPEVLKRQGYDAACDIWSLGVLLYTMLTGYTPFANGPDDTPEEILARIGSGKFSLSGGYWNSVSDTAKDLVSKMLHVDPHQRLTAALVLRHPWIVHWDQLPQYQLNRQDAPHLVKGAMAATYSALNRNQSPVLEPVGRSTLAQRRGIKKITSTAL
Chain of 5'-AMP-activated protein kinase catalytic subunit alpha-1 (Homo sapiens) (Q13131 whole entry, looked up): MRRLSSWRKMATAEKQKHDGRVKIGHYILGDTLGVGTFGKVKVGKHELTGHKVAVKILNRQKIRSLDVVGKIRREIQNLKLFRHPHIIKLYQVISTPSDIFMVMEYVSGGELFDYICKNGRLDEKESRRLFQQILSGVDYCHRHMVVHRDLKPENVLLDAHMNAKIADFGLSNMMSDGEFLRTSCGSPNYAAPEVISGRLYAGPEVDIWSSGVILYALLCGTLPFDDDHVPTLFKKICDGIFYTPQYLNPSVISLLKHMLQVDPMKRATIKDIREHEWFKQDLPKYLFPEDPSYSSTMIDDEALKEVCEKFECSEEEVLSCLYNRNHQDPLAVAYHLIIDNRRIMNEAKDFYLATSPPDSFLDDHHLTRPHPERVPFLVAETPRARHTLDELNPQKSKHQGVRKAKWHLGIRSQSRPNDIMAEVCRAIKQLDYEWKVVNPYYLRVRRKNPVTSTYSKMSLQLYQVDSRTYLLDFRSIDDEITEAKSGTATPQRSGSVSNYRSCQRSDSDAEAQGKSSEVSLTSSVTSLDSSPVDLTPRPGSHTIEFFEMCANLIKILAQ
Chain of Rho-associated protein kinase 1 (Homo sapiens) (Q13464 2-1354 limits assumed): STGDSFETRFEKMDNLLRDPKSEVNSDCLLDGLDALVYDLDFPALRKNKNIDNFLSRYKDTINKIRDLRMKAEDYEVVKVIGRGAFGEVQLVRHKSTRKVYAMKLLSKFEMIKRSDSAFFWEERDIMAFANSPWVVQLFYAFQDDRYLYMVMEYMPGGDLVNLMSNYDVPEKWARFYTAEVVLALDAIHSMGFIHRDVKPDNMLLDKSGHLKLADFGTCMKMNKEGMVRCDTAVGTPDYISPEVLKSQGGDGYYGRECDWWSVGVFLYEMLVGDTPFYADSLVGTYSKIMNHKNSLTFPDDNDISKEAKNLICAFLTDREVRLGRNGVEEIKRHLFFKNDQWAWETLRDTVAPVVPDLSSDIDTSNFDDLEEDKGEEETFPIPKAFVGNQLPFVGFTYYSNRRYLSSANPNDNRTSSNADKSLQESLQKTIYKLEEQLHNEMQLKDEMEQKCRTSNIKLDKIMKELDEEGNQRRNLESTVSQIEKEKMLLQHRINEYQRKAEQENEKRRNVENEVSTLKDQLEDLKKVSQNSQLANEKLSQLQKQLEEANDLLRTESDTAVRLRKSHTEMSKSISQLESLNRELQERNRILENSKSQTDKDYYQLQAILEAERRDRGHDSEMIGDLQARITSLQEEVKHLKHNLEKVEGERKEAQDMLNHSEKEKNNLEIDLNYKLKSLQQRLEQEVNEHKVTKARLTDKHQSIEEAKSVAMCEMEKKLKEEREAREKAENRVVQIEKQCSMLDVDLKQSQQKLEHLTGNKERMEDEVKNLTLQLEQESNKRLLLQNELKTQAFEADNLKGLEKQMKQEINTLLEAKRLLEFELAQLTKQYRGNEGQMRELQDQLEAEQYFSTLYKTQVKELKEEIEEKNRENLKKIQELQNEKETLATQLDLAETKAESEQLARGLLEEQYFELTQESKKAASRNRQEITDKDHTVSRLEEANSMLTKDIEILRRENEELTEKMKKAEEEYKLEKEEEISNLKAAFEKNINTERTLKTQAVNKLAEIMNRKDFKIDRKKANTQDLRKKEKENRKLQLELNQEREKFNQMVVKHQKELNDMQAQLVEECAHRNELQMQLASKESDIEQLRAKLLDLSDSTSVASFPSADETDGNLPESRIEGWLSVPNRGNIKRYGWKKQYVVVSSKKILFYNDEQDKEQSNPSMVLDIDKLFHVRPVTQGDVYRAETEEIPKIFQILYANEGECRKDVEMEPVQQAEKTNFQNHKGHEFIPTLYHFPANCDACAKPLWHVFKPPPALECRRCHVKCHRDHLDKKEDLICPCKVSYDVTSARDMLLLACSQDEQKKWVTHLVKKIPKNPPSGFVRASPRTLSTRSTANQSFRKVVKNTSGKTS
Chain of Rho-associated protein kinase 2 (Homo sapiens) (O75116 whole entry, looked up): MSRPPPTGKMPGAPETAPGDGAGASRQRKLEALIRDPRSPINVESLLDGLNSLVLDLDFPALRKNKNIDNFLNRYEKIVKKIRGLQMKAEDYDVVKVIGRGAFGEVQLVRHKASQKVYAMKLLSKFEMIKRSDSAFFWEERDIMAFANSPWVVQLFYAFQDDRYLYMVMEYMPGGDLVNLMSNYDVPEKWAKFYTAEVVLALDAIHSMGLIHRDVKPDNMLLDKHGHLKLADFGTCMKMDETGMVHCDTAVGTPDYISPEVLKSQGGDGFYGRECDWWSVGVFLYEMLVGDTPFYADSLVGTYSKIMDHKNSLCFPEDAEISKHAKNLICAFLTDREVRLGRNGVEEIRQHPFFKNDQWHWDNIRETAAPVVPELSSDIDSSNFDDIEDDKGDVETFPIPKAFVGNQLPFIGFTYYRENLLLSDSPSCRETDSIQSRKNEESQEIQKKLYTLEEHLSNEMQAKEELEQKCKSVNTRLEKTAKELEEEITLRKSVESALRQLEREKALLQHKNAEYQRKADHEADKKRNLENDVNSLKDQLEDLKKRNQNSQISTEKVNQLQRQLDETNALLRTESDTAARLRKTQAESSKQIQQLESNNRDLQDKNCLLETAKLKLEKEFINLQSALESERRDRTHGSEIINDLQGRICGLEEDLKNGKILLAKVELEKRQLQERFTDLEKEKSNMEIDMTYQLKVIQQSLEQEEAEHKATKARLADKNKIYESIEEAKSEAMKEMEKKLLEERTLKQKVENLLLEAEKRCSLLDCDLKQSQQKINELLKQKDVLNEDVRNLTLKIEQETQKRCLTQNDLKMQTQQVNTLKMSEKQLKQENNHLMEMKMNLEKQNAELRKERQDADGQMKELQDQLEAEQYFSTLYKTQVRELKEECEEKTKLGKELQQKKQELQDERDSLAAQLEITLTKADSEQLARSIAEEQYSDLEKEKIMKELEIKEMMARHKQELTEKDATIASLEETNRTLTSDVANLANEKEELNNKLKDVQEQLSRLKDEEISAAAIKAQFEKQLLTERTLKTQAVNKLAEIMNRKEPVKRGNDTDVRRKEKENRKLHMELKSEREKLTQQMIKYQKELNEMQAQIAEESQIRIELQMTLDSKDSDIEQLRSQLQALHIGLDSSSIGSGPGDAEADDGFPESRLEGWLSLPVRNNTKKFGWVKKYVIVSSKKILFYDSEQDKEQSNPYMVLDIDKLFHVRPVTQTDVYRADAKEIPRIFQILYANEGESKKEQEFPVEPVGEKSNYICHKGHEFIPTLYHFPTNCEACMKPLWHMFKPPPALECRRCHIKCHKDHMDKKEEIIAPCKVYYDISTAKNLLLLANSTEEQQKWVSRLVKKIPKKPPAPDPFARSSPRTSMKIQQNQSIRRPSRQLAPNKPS
Chain of 5'-AMP-activated protein kinase catalytic subunit alpha-2 (Homo sapiens) (P54646 whole entry, looked up): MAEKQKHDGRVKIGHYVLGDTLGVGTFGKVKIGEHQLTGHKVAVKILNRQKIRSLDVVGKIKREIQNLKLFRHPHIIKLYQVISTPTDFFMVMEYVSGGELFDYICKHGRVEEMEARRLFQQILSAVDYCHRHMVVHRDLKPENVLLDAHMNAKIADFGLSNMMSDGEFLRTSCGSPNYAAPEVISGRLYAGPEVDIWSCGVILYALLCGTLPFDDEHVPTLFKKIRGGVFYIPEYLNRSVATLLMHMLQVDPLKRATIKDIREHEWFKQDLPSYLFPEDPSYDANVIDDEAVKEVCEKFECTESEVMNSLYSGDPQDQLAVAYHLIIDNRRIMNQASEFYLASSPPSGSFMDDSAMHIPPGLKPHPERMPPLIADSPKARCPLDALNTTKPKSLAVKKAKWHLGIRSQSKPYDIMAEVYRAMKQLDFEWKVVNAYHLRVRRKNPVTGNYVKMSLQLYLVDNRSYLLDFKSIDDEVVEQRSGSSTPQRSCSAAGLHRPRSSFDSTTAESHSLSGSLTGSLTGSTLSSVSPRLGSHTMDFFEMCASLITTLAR

## NCc1ccc(-c2nc(-c3ccc(Cl)c(O)c3)c(-c3ccncc3)[nH]2)cc1
[1]
  inhibition: 2.17%
[2]
  inhibition: -0.88%
[3]
  inhibition: 0.95%
[4]
  inhibition: -0.63%
[5]
  inhibition: 1.3%
[6]
  inhibition: -1.01%
[7]
  inhibition: -1.09%
[8]
  inhibition: 0.29%
[9]
  inhibition: 1.53%
[10]
  inhibition: 0.47%
[11]
  inhibition: 0.03%
[12]
  inhibition: 0.62%
[13]
  inhibition: 0.21%
[14]
  inhibition: 0.15%
[15]
  inhibition: -0.56%
[16]
  inhibition: -0.81%
[17]
  inhibition: 0.17%
[18]
  inhibition: -1.38%
[19]
  inhibition: -2.35%

## COc1cc2ncn(-c3cc(O[C@H](C)c4ccccc4Cl)c(C(N)=O)s3)c2cc1OC
[1]
  inhibition: 3.85%
[2]
  inhibition: 4.45%
[3]
  inhibition: 13.6%
[4]
  inhibition: 3.9%
[5]
  inhibition: 18.7%
[6]
  inhibition: 3.39%
[7]
  inhibition: 16.4%
[8]
  inhibition: 2.9%
[9]
  inhibition: 10.6%
[10]
  inhibition: 3.57%
[11]
  inhibition: 25.5%
[12]
  inhibition: 5.03%
[13]
  inhibition: 7.28%
[14]
  inhibition: 2.67%
[20]
  inhibition: 5.65%
[15]
  inhibition: 5.72%
[16]
  inhibition: 6.55%
[17]
  inhibition: 6.49%
[18]
  inhibition: 23.7%
[19]
  inhibition: 2.58%

## Cc1cc(O)cc(C)c1/C=C/c1cncc(-c2nn[nH]n2)c1
[1]
  inhibition: 1.86%
[2]
  inhibition: 2.66%
[3]
  inhibition: 2.33%
[4]
  inhibition: 2.97%
[5]
  inhibition: 1%
[6]
  inhibition: 1.94%
[7]
  inhibition: 1.24%
[8]
  inhibition: 3.53%
[9]
  inhibition: 3.85%
[10]
  inhibition: 2.1%
[11]
  inhibition: 0.92%
[12]
  inhibition: 3.17%
[13]
  inhibition: 2.09%
[14]
  inhibition: -1.45%
[20]
  inhibition: 1.25%
[15]
  inhibition: 1.96%
[16]
  inhibition: 3.83%
[17]
  inhibition: 3.54%
[18]
  inhibition: 3.56%
[19]
  inhibition: 3.69%

## c1cnn2ncc(-c3ccnc(Nc4ccc5c(c4)OCCO5)n3)c2c1
[1]
  inhibition: 9.73%
[2]
  inhibition: 4.95%
[3]
  inhibition: 19.1%
[4]
  inhibition: 2.62%
[5]
  inhibition: 7.26%
[6]
  inhibition: 0.94%
[7]
  inhibition: 4.28%
[8]
  inhibition: 2.89%
[9]
  inhibition: 4.85%
[10]
  inhibition: 3.28%
[11]
  inhibition: 9.17%
[12]
  inhibition: 2.25%
[13]
  inhibition: 7.34%
[14]
  inhibition: 6.82%
[20]
  inhibition: 1.72%
[15]
  inhibition: 2.27%
[16]
  inhibition: -0.29%
[17]
  inhibition: 4.61%
[18]
  inhibition: 11.6%
[19]
  inhibition: 1.53%

## Cc1nnc(-c2ccc(C)c(-c3ccc(C(=O)Nc4cccc(C#N)c4)cc3)c2)o1
[1]
  inhibition: 0.62%
[2]
  inhibition: -0.03%
[3]
  inhibition: 3.81%
[4]
  inhibition: 1.66%
[5]
  inhibition: 3.77%
[6]
  inhibition: 1.23%
[7]
  inhibition: 2.97%
[8]
  inhibition: 0.46%
[9]
  inhibition: 2.89%
[10]
  inhibition: 0%
[11]
  inhibition: 1.23%
[12]
  inhibition: 0.29%
[13]
  inhibition: 4.49%
[14]
  inhibition: -1.98%
[20]
  inhibition: 0.76%
[15]
  inhibition: 1.01%
[16]
  inhibition: 3.55%
[17]
  inhibition: 2.8%
[18]
  inhibition: 2.03%
[19]
  inhibition: -0.06%

## CC(C)=Cc1cccc2c1/C(=N/Nc1ccc(S(N)(=O)=O)cc1)C(=O)N2
[1]
  inhibition: 10.1%
[2]
  inhibition: 3.96%
[3]
  inhibition: 20.5%
[4]
  inhibition: 2.45%
[5]
  inhibition: 12.4%
[6]
  inhibition: 1.53%
[7]
  inhibition: 8.42%
[8]
  inhibition: 2.5%
[9]
  inhibition: 16.4%
[10]
  inhibition: 1.61%
[11]
  inhibition: 13.6%
[12]
  inhibition: 0.34%
[13]
  inhibition: 5.74%
[14]
  inhibition: -2.99%
[20]
  inhibition: 3.04%
[15]
  inhibition: 0.02%
[16]
  inhibition: 0.72%
[17]
  inhibition: 13.9%
[18]
  inhibition: 56.6%
[19]
  inhibition: 3.74%
